ssDAF-12 act – S. stercoralis DAF-12 activation, primary screen; HEK293 ssDAF-12/GRIP1 lit1-tk-luc reporter, luminescence; % of 3 µM dafachronic acid response; activation, % at 6.8 µM; 370,000 tested, 1% active; AID 652126;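 active = activation above the mean over all tested compounds plus 3 SD, cut at about 0.9% in these data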;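 also: 0% = DMSO-only wells and 100% = 3 µM delta7-dafachronic acid wells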
APP 5'UTR act – APP 5'UTR luciferase reporter activation; 190,000 tested, 1% active; activation, % at 2 µM; SH-SY5Y APP 5'UTR luciferase reporter, luminescence; zero percent = DMSO vehicle wells;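 active = activation above a set limit, based on mean plus 3 SD of controls, cut at about 140% in these data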
NF-kB neuron act – raises NF-kB expression in human neuronal cells; NF-kB reporter expression; stronger effect = higher value; fold change at 12.5 µM; 190,000 tested, 1.6% active; AID 1239; in the data active = fold change above about 3.3
hcDAF-12 act – activators of H. contortus DAF-12 nuclear receptor | HEK293 hcDAF-12 lit1-tk-luc reporter, luminescence; 0% DMSO, 100% Δ7-dafachronic acid | activation, % at 6.8 µM | 370,000 tested, 1.4% active;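 active = activation above the mean of all tested compounds plus 3 SD, cut at about 5.5% in these data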;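 also: 100% = response to 3 µM Δ7-dafachronic acid high control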
hgDAF12 agonist – hgDAF-12 agonism, primary luciferase screen; AID 687014; activation, % at 6.8 µM; 370,000 tested, 1.8% active; HEK293 GAL4-hgDAF12 UAS-luciferase reporter, agonist luminescence; normalized to butyrate control;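 active = activation above a cutoff set at the mean of all screened compounds plus 3 SD, cut at about 10% in these data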;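 also: 0% = DMSO wells and 100% = sodium butyrate wells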
Starred values were filed as active, the others as inactive; / = not tested or not shown. A selection: hits, their analogues and other compounds. The true share with any hit is near 3.4%.

SMILES	ssDAF-12 act	APP 5'UTR act	NF-kB neuron act	hcDAF-12 act	hgDAF12 agonist
Cc1ccc(C(=O)CSc2cnc3ccccc3n2)cc1C	-1.6	154.3*	1	-0.2	-5.0
Cc1cc(C(=O)C(=O)O)c(C)n1-c1ccc(Cl)c(Cl)c1	1.0*	-11.4	1.06	0.2	-1.6
COc1ccccc1Oc1ccc(-c2cnc3ccccc3n2)cc1[N+](=O)[O-]	-0.7	26.8	1.97	1.7	3.4
Cc1ccccc1-n1ncc(C(C)NC(=O)c2ccccc2)c1C (stereo not drawn)	-1.6	14.9	1.72	0.5	0.9
Cc1cc2nc(-c3ccc(F)cc3)c(CC3CCCCC3)n2c(C)c1Br	1.0*	/	/	5.4	3.5
O=C(NCCCc1ccccc1)C1CCN(c2nc(-c3ccc(Br)cc3)cs2)CC1	-2.5	/	/	-3.4	0.9
O=C(CSc1nnc(-c2cccnc2)n1C1CCCCC1)NC1CCCCCC1	-0.8	/	/	-0.6	-3.2
C=CCn1c(COc2ccccc2)nnc1SCC(=O)Nc1ccc(S(=O)(=O)Nc2cc(C)nc(C)n2)cc1	-0.6	/	/	1.6	2.9
COc1ccc(NC(=O)c2scc(S(=O)(=O)C(C)C)c2N)cc1	1.2*	/	/	4.7	10.9*
CC(=O)n1cc(Nc2ccccc2C(=O)O)c2ccccc21	0.9*	7.2	1	2.4	1.5
Cc1ccc(OCc2ccc(C(=O)O)o2)cc1C	0.6	/	/	3.1	7.7
Cc1cc(NC(=O)c2ccccc2Cl)no1	-0.1	47.4	1.79	1.5	3.5
COc1ccccc1N/C=C(\C#N)c1nc2ccccc2[nH]1	1.2*	3.2	1.06	4.8	1.4
COCCCNc1ccn2nc(-c3cc(OC)c(OC)c(OC)c3)cc2n1	-1.3	/	/	-0.4	-1.1
O=C(O)c1cc(N/N=C/C=C/c2ccccc2)ccc1Cl	0.1	179.0*	6.08*	5.3	10.1
CC1=C(C(=O)N(C)C)CC(CC(=O)NC2CCCC2)C(=O)N1CCC1=CCCCC1 (stereo not drawn)	-0.1	/	/	2.8	11.6*
Cc1ccccc1NC(=O)C1CCCN1S(=O)(=O)c1cccnc1 (stereo not drawn)	-2.2	/	/	1.4	2.8
COc1ccc(/C=N/NC(=O)c2[nH]ncc2Br)c(OC)c1	-0.4	25.6	1.83	1.1	11.2*
O=C1Nc2ccc(Br)cc2/C1=C/C1CC=CCC1 (stereo not drawn)	1.0*	59.5	0.84	1.9	2.6
CCOC(=O)c1c(C)[nH]c(C(=O)OCC(=O)Nc2cccnc2Cl)c1C	-1.2	/	/	-1.7	-3.1
CCOC(=O)[C@@]12CN(C(=O)OC(C)(C)C)CC=C1N(Cc1ccc(OC)cc1)C(=O)[C@H]2CC(=O)NCCC(C)C	-1.3	/	/	-2.6	-1.8
CC(=O)c1cccc(NC(=O)c2ccoc2C)c1	-1.4	-15.6	1.32	-1.0	-2.6
CCC[C@H]1[C@@H](NCc2ccccc2)CC[C@@]23CCCN2C(=O)CCC[C@@H]13	-2.0	/	/	-1.9	1.6
O=C(NCCc1cccs1)C1CC(c2ccccc2[N+](=O)[O-])=NO1 (stereo not drawn)	0.3	48.8	2.84	5.8*	5.0
O=[N+]([O-])c1cccc(-c2cnc3ccccc3n2)c1	1.0*	/	/	2.6	2.0
SMILES	ssDAF-12 act	APP 5'UTR act	NF-kB neuron act	hcDAF-12 act	hgDAF12 agonist
COC(=O)[C@]12C=CCN1[C@H](c1ccc(Cl)cc1)c1c(c3ccccc3n1S(=O)(=O)c1ccc(C)cc1)C2	0.0	/	/	2.5	-2.6
COC(=O)c1cc(-c2ccccc2OC)c(=O)n2c1CCC2	-1.6	/	/	1.4	2.7
O=C(CSc1nnc2ccccn12)c1ccc(Cl)cc1	-0.9	42.0	2.12	0.5	6.2
Cc1cc(C)n2nc(S(=O)(=O)N(CC(C)C)CC(C)C)nc2n1	1.0*	35.5	1.14	-0.9	-0.4
O=C(CSc1nncs1)NC(=O)Nc1ccc2c(c1)OCCO2	-0.7	/	/	2.0	11.8*
Cc1cccc(/C=N\Nc2cn[nH]c(=O)c2Cl)c1	-1.2	19.3	1.45	-1.9	0.4
O=C(c1cc2ccccc2oc1=O)N(Cc1ccco1)C1CCS(=O)(=O)C1 (stereo not drawn)	0.3	68.1	2.83	4.8	12.9*
Cc1ccc(Nc2nc(-c3sc(N)nc3C)cs2)cc1	0.4	/	/	5.8*	5.1
COc1cccc(/C=C(/C#N)c2nc3ccccc3[nH]2)c1OC(C)C(=O)O (stereo not drawn)	1.0*	/	/	4.4	5.3
Cc1nc2ccc(NC(=O)c3sccc3C)cc2s1	-0.7	162.8*	4.71*	-0.1	12.1*
COc1ccc(Cn2c(-c3ccccc3)nc3c(c(=O)c4ccccc4n3C)c2=O)cc1	-0.9	-3.9	0.88	3.1	-1.6
CC(/C=N/NC(=O)c1cccc(F)c1)=C\c1ccccc1	0.4	/	/	4.3	11.9*
CCCc1nc2c3ccccc3ccn2c1CC(C)(C)C	-0.2	/	/	2.0	-0.2

Assay outcomes deposited in PubChem BioAssay by several laboratories.
